Out of some 1,200 compounds screened, about 480 (40%) were called active. Roughly 29% stayed inconclusive and do not appear here. Calls follow the shape of the dose curve; as a rule, active = well fitted inhibition curve with a large enough effect; inconclusive = small, poorly fitted or top-dose-only effect; inactive = no such curve, though single readings can be large or run the other way. This is one part of the list.
Potency is read from the fitted curve at half-maximal effect.

The test in a line: qHTS Assay to Find Inhibitors of Chronic Active B-Cell Receptor Signaling: Hit Validation in Primary Screen. Also: nearly all actives have a fitted effect of over 75% in size. To be noted: ABC-DLBCL IkB-luc/CBR ratio luminescence, 4 h; series mostly up to 46.1 µM. The text has this:
Diffuse large B-cell lymphoma (DLBCL) is the most common category of non-Hodgkin lymphoma, with ~20,000 new cases per year in the United States. DLBCL should be regarded as a collection of different neoplasms. Microarray gene expression analysis has defined two principal types of DLBCL, named for their similarity to normal B cell stages or activation states: a germinal center B-cell (GCB) type, and an activated B-cell (ABC) type. In ABC-DLBCL, a constitutive high-level activity of the NF-kappaB family of transcription factors has been observed (1) and NF-kappaB target genes are more highly expressed in ABC primary tumors than in GCB tumors. Functional studies have shown a constitutive high-level activity of the IkappaB (inhibitor of kappa-B) kinase (IKK) complex. […] Further analysis of DLBCL primary tumors for NF-kappaB target gene expression imply that although CARD11 is required for constitutive IKK activity in all ABC-DLBCL lines, mutations in CARD11 may be the root cause of IKK activation only in lines or tumors with such mutations. In other words, CARD11 mutations may explain NF-kappaB activation in only 10% of ABC-DLBCL cases. […] This process has been termed 'chronic active BCR signaling' (CABS). The goal of this screen is to find small-molecule inhibitors of the CABS pathway found in ABC-DLBCL lines using a cell-based assay that measures IkappaBalpa stability, which has already been extensively validated in the OCI-Ly3 line (PubChem AID:445; REF: 4). […] A cell-sensor assay for I-kappa-B-alpha stabilization has been developed. The assay uses green (CBG68) and red (CBR) emitting beetle luciferases [Chroma-GloTM developed by Promega Corp.] where the green luciferase is fused to IkappaBalpha and the red luciferase is present in its native state. Both luciferase genes are stably present in the TMD8 human ABC DLBCL cell line, but their expression is under the control of tetracycline-inducible promoters. Following the addition of doxycycline to induce expression of the luciferases, the green luminescence in control cultures rises only slowly because the CBG fusion partner IkappaBalpha is targeted by IKK activity for rapid degradation. In contrast, green luminescence rises rapidly in the presence of proteasome inhibitors or IKK inhibitors. The rise in red luminescence of CBR is not affected by proteasome or IKK inhibitors, and serves as normalization for cell number and nonspecific effects. Compounds were screened as a concentration-titration series that ranged from 46 uM to 3 nM. NIH Molecular Libraries Probe Production Network [MLPCN] NIH Chemical Genomics Center [NCGC] MLPCN Grant: R03 DA031086 PI Name: Dr. R. Eric Davis
Cells were seeded in 1536-well plates at 5000 cells/4uL in IMDM medium containing 0.5% FBS, w/o phenol red, 1% penicillin/streptomycin. Then, 23 nL of compounds or DMSO were delivered to each well using a pin tool. One uL 20ng/ml doxycycline was then dispensed into white solid 1536-well plates and the plates were incubated at 37C/5% C02 in a cell incubator for 4 hrs. Then 4 uL luminescent substrate mix (in-house prepared: 150 mM Tris-Cl, pH 7.6, 3 mM MgCl2, 1% Triton X-100, 5 mM DTT, 0.2 mM CoA, 0.15 mM ATP, 5 mM D-luciferin, final concentrations) was added to each well. The plate was incubated at r.t. for 10-15 min. The plates were measured on a ViewLux plate reader for green luminescence (540/20 nm filter) and red luminescence (618/8 nm filter). The green and red luminescent signals were corrected for red and green luminescence filter overlap using previously determined filter calibration constants (determined using the procedure outlined in the Promega Technical Manual; REF 4). The %Activity was determined from the ratio of corrected green/red luminescent values. MG132 were used as control. Green luminescent and ratio %Activity was determined by normalizing to the difference in signal between basal cells (0% Activity) and cells incubated with 10 uM of the proteasome inhibitor MG-132 (100% Activity). […]
On the technique in general: Quantitative high-throughput screening tests each substance at several concentrations.
Regarding `COc1cc2c(cc1OC)-c1cc(Nc3ccccc3C)nc(=O)n1CC2`, the Potency result was “inactive”.
In the case of `CC(C)(C)NNC(=S)Nc1cccc(F)c1`, the Potency entry was “inactive”.
On to `N#CC1=C2SCC(O)(c3ccccc3)N2C(=O)CC1c1ccccc1` (centres undefined), for which the Potency was 18.4 µM (active).
Take `CCC1=Nc2cc(C(=O)NCc3ccco3)ccc2Sc2ccccc21`: the Potency was 20.6 µM (active).
`CCOC(=O)N1CCN(S(=O)(=O)c2ccc(C(=O)Nc3ccc(F)cc3F)cc2)CC1`: the Potency was 20.6 µM (active).
`CC(C)N=C(NS(=O)(=O)c1ccccc1)C(Cl)(Cl)Cl`: the Potency is 3.26 µM (active).
As for `COc1cc(C(=O)N/N=C(\C)c2ccc3c(c2)OCO3)cc(OC)c1OC`, the Potency was 18.4 µM (active).
For the compound `COc1cc(OC)cc(-c2cc3cc4c(cc3cn2)OCO4)c1`, the Potency was 3.66 µM (active).
For `CCOc1ccccc1NS(=O)(=O)c1ccc(-c2cnc(C3CC3)o2)cc1`, the Potency is 0.82 µM (active).
For the compound `CCC(=O)[C@@]1(C)[C@H](C)C[C@H]2[C@@H]3CCC4=CC(=O)C=C[C@]4(C)[C@H]3[C@@H](O)C[C@@]21C`, the Potency result was “inactive”.
The result for `S=C(NCCN1CCOCC1)N/N=C/c1cccs1` reads “inactive”; that for `Cc1ccc2[nH]c(-c3cccc(F)c3)cc(=O)c2c1`, 4.11 µM (active); that for `COc1cc(-c2noc(C)c2/C=C/c2ccc(OC(C)=O)cc2)cc(OC)c1OC`, 4.61 µM (active).
As for `COc1cc(C(=O)N/N=C(\Cc2ncc[nH]2)c2ccccc2)cc(OC)c1OC`, the Potency entry is “inactive”.
For the compound `CCOC(=O)C1CCN(S(=O)(=O)c2c(Cl)ccc3nonc23)CC1`, the Potency is 5.8 µM (active).
As to `C=CCn1c(O)c(N=NC(=S)Nc2ccccc2F)c2cc(S(=O)(=O)N3CCOCC3)ccc21`, the Potency entry is “inactive”.
For `COc1ccc(/C=N/NC(=O)c2[nH]c3ccc(Cl)cc3c2-c2ccccc2)c(C(=O)O)c1OC`, the Potency result was “inactive”.
For the compound `CCOc1cc(/C=N/O)ccc1OCc1ccccc1F`, the Potency result was “inactive”.
Regarding `NNC(=O)c1[nH]c2ccc([N+](=O)[O-])cc2c1-c1ccccc1`, the Potency entry was “inactive”.
As for `Cc1cccc(C)c1NS(=O)(=O)c1ccc(-c2cnc(C3CC3)o2)cc1`, the Potency is 0.291 µM (active).
Regarding `CC(/C=C/c1ccccc1)=N\NC(N)=S`, the Potency result is “inactive”.
Take `O=C(CN1CCC(NC(=O)Nc2ccc(F)cc2)CC1)Nc1ccccc1[N+](=O)[O-]`: the Potency result is “inactive”.
The entry for `COc1ccc(N=N/C(=C\O)C(=O)c2ccco2)cc1` is “inactive”.
Turning to `Oc1[nH]c2ccccc2c1N=NC(=S)N1CCOCC1`, the Potency entry is “inactive”.
The result for `Cc1cc(C(=O)OCC(=O)NCc2ccco2)c(C)n1-c1ccc(F)cc1` reads “inactive”; that for `Cc1nc2c(C(F)(F)F)cccc2c2c1CCS2`, 16.4 µM (active).
With `N#CC1=C(N)Oc2cc(N)ccc2C1c1cccc(Br)c1` (centres undefined), the Potency is 4.11 µM (active).
Regarding `Oc1ccccc1/C=N/Nc1ccnc(SCc2ccccc2)n1`, the Potency result is “inactive”.
The entry for `COc1cc(OC)cc(C(=O)NCc2cc(C)nc3ccccc23)c1` is “inactive”; for `COc1ccc(/C=C/C(=O)c2cc(F)ccc2OC(=O)c2ccccc2OC)cc1OC` it is 1.3 µM (active).
`Cc1ccc(C)c(NC(=S)N=Nc2c(O)n(C)c3ccc(S(=O)(=O)N4CCOCC4)cc23)c1`: the Potency result was “inactive”.
As for `COc1ccc(/C=C/C(=O)c2cc(F)ccc2OC(=O)c2ccccc2C)cc1OC`, the Potency was 1.3 µM (active).
Consider `CCOc1ccc2nc(N3C(=O)CNC3=S)sc2c1`, for which the Potency entry is “inactive”.
The result for `CCOC(=O)CSC1=C(C#N)C(c2ccc(C)s2)CC(=O)N1` (centres undefined) reads 16.4 µM (active); that for `O=c1cc(-c2ccccc2)[nH]c2ccc(F)cc12`, 10.3 µM (active).
In the case of `COc1ccc(/C=C/C(=O)c2cc(Br)ccc2OC(=O)c2ccco2)cc1OC`, the Potency was 5.8 µM (active).
Consider `CC1CC(C)CN(S(=O)(=O)c2ccc(NC(=O)c3ccc(=O)[nH]c3)cc2)C1` (centres undefined), for which the Potency was 9.2 µM (active).
For `COc1ccc(/C=C/C(=O)c2cc(F)ccc2OC(=O)c2ccc(OC)c(OC)c2)cc1OC`, the Potency was 23.1 µM (active).
On to `CCOc1ccccc1OCC(=O)N/N=C(\C)Cc1ccc(OC)cc1`, for which the Potency result is “inactive”.
On to `Fc1ccc(/C=N/NC(=S)Nc2cccnc2)cc1`, for which the Potency entry was “inactive”.
The result for `Cc1noc(C)c1CSc1ccc2ccccc2n1` reads “inactive”; that for `CCN(CC(=O)NCc1ccc(F)cc1)C(=O)/C=C/c1ccc(OC)c(S(=O)(=O)NC(C)C)c1`, 18.4 µM (active); that for `CCOc1ccc(C(=O)c2cc([N+](=O)[O-])ccc2N2CCOCC2)cc1`, 0.116 µM (active).
The result for `COC(=O)C1C(O)=C(C=Nc2cccc3ccccc23)C(=O)CC1(C)C` (centres undefined) reads 18.4 µM (active); that for `CC(=O)N1CC(=O)N=C1SCC(=O)Nc1nc(C)c(-c2ccccc2)s1`, 23.1 µM (active).
The entry for `COc1ccc(S(N)(=O)=O)cc1C(=O)OCCCOC(=O)c1cc(S(N)(=O)=O)ccc1OC` is “inactive”.
For the compound `CC(/C=N/NC(=O)c1n[nH]c2c1CCC2)=C\c1ccccc1`, the Potency is 0.58 µM (active).
With `COc1ccc(-c2c(C)nn3c(N)c(C#N)cnc23)cc1OC`, the Potency is 20.6 µM (active).
Regarding `Cc1ccc(S(=O)(=O)n2cc(-c3ccccc3)c3ccccc32)cc1`, the Potency was 3.26 µM (active).
The figure for `Cc1cccc(N(C)S(=O)(=O)c2ccc(-c3cnc(C4CC4)o3)cc2)c1` is 1.84 µM (active).
For `CCC1=Nc2cc(C(=O)NCCCOC(C)C)ccc2Sc2ccc(C)cc21`, the Potency is 2.59 µM (active).
As for `O=Cc1ccc(O)c2ncccc12`, the Potency result is “inactive”.
Take `CCOc1ccc2c(c1)C(C)=CC(C)(C)N2S(=O)(=O)c1ccc(C)cc1`: the Potency is 3.26 µM (active).
Regarding `COc1ccc2c(c1)sc1nc(-c3ccccc3)cn12`, the Potency was 3.26 µM (active).
In the case of `CCN1C(=O)c2cccc3c(S(=O)(=O)Nc4ccccc4O)ccc1c23`, the Potency entry was “inactive”.
As to `COc1ccc(-c2nn(C)c(=O)c3ccccc23)cc1CNS(C)(=O)=O`, the Potency entry is “inactive”.
On to `Cc1ccc(C)c(-n2c3nc(=O)[nH]c(=O)c-3cc3cc([N+](=O)[O-])ccc32)c1`, for which the Potency entry is “inactive”.
For `O=C1NC(=Nc2ccc(O)cc2)S/C1=C\C=C\c1ccco1`, the Potency was 2.91 µM (active).
Regarding `CCn1c2ccccc2c2cc(Nc3cc(C)nc4ncnn34)ccc21`, the Potency was 16.4 µM (active).
The result for `COc1ccccc1-c1nc2c3ccccc3nc(=S)n2[nH]1` reads “inactive”.
Regarding `O=C(COc1ccc(C(=O)c2ccccc2)cc1)NCc1ccc(F)cc1`, the Potency is 4.61 µM (active).
As for `COc1ccc(N(C(=O)c2ccccc2C)S(=O)(=O)c2cccs2)cc1`, the Potency is 5.17 µM (active).
In the case of `COc1cc2c(cc1OC)-c1cc(Nc3ccccc3)nc(=O)n1CC2`, the Potency is 18.4 µM (active).
On to `CCC1=Nc2cc(C(=O)NCc3ccco3)ccc2Sc2ccc(C)cc21`, for which the Potency was 1.16 µM (active).

These data come from PubChem BioAssay AID651558 (National Center for Advancing Translational Sciences (NCATS), 2012).
